A number with no mark means an inactive call. Calls of active or inactive are those of the source. The call rests on the fitted dose curve.
biological target: Estrogen receptor (Homo sapiens) (UniProt P03372); assay: qHTS assay to identify small molecule agonists of the estrogen receptor alpha (ER-alpha) signaling pathway in the presence of an antagonist (AID 1259383); settings: VM7Luc4E2 cells, ERE-luciferase, +ICI-182,780, 22 h; series mostly up to 92.4 µM; activation: at the top concentration; further: top concentration of the series differs between compounds; nearly all actives have a fitted effect of over 15% in size
Sequence (P03372 whole entry, looked up): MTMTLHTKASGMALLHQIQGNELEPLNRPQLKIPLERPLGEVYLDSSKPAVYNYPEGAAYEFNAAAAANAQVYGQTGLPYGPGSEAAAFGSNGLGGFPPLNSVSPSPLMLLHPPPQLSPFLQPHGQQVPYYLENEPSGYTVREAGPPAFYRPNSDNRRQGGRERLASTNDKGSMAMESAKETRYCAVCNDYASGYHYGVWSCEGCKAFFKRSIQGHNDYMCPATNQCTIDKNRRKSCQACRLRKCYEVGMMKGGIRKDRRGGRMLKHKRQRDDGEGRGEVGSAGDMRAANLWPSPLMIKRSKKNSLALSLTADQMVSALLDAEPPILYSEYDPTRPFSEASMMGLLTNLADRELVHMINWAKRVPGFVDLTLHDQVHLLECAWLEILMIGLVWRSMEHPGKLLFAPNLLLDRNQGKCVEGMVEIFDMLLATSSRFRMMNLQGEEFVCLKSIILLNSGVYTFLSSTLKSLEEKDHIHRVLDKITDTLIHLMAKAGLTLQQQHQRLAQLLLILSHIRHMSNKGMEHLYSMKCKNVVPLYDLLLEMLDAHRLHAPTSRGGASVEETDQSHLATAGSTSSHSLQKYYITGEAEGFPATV
From the text: National Center for Advancing Translational Sciences [NCATS] NIH Chemical Genomics Center [NCGC] U.S. Environmental Protection Agency [EPA] National Institutes of Environmental Health Sciences [NIEHS] National Toxicology Program [NTP] Assay overview: Estrogen receptor (ER), a member of nuclear hormone receptor plays an important role in development, metabolic homeostasis and reproduction. Two subtypes of ER, ER-alpha and ER-beta, have similar expression patterns with some uniqueness in both types. Endocrine disrupting chemicals (EDCs) and their interactions with steroid hormone receptors like ER causes disruption of normal endocrine function. Therefore, it is important to understand the effect of environmental chemicals in ER signaling pathway. For identifying ER agonists, VM7Luc4E2 cell line has been used in the current assay. VM7Luc4E2 cell line (provided by Denison MS, University of California) endogenously expresses full-length ER-alpha and is stably transfected with a plasmid containing four estrogen responsive elements (ERE) upstream of a luciferase reporter gene. This current screening for measuring luciferase reporter gene activity using VM7Luc4E2 cells against Tox21 10K library collection is a confirmation study on agonist mode screening in presence of ER-antagonist (ICI-182,780) at 10.0nM final concentration.
Assay Protocol Summary: VM7Luc4E2 cells were cultured in phenol red free assay medium containing 10% charcoal stripped FBS for 5 days prior to the assay. The cells were dispensed at 4,000 cells in 4uL of assay medium per well into white wall/solid-bottom 1536-well plates (Corning Life Sciences, Corning, NY) using a Multidrop Combi (Thermo Fisher Scientific Inc., Waltham, MA) dispenser. After the assay plates were incubated at 37C and 5% CO2 for 24hr, 1uL of 10.0nM (final concentration) ICI-182,780 or assay buffer was added using two separate tips of Flying Reagent Dispenser (FRD, Aurora Discovery, San Diego, CA). Then 23nL of compounds dissolved in DMSO at 15 concentrations and positive controls or DMSO only was transferred to the assay plates by a Pintool station (Wako, San Diego, CA). The assay plates were incubated at 37C and 5% CO2 for 22hr. For luciferase read, 4uL/well ONE-Glo reagent (Promega Corporation, Madison, WI) was added to each well using FRD and after 30min incubation at room temperature, luminescence signal was measured on ViewLux plate reader (PerkinElmer, Shelton, CT).
On the % scale 0 is the no-effect control and ±100 the full control effect.

SMILES	activation	Potency
Cc1cc(C)c(C=O)c(C)c1	-1.16%	
COc1cccc(CCc2ccccc2OCC(CN(C)C)OC(=O)CCC(=O)O)c1 (stereo not given)	-0.927% [at 42.5 µM]	
CCCCCCCCCCCCCC[n+]1ccccc1	-15.8%	
CC1CCCCN1CCCOC(=O)c1ccc(OC2CCCCC2)cc1 (stereo not given)	-0.207% [at 42.5 µM]	
CC(C)(C)C1=CC(=O)C=C(C(C)(C)C)C1=O	-0.562%	
O=S(=O)(O)c1cc(S(=O)(=O)O)c2ccc3c(S(=O)(=O)O)cc(S(=O)(=O)O)c4ccc1c2c43	-1.94% [at 19 µM]	
O=C1Nc2ccc(Cl)cc2[C@@](C#CC2CC2)(C(F)(F)F)O1	-1.28% [at 42.5 µM]	
C=C[C@](C)(O)CC[C@@H]1[C@@]2(C)CCCC(C)(C)[C@@H]2CC[C@@]1(C)O	-2.86%	
CCCCCCCC(OC)OC	-0.0393% [at 42.5 µM]	
CC1=CCC(=O)O1	-1.44%	
CCCCCCOc1cc(C)c(O)c(C)c1C	-0.296%	
O=C1C=CC(=O)N1c1ccccc1	-14.3%	
S=P(N1CC1)(N1CC1)N1CC1	-2.94%	
CCCCCCCCCCCCOC(=O)c1cc(O)c(O)c(O)c1		inactive
CN(C)CCN1CCOCC1	-0.0167%	
CO[Si](CCC1CCC2OC2C1)(OC)OC (stereo not given)	-1.26%	
NC1(c2ccc(-c3nc4ccn5c(=O)[nH]nc5c4cc3-c3ccccc3)cc2)CCC1	-0.346% [at 42.5 µM]	
Cc1cc2c(C(C)C)c(O)c(O)c(C=O)c2c(O)c1-c1c(C)cc2c(C(C)C)c(O)c(O)c(C=O)c2c1O	-0.155% [at 42.5 µM]	
CCCCCCCC/C=C\CCCCCCCC(=O)N(C)CC(=O)O	-1.53%	
CN(C)CCCN1c2ccccc2Sc2ccc(C(F)(F)F)cc21	0.45% [at 42.5 µM]	

SMILES	activation	Potency
COc1ccc(C#N)cc1	-1.71%	
CC(=O)C=O	0.0413%	
N#CSCSc1nc2ccccc2s1	-1.07%	
Oc1cc2ccccc2cc1O	1.7%	
CC(C)(c1cc(Br)c(OCCO)c(Br)c1)c1cc(Br)c(OCCO)c(Br)c1	-13.4%	
CC1=CP(=O)(c2ccccc2)CC1 (stereo not given)	-3.6%	
COC(=O)CC#N	-0.638%	
CCCCCCCC(C)=O	-0.091%	
O=C(Nc1ccc(Cl)c(Cl)c1)c1cc(Cl)cc(Cl)c1O	1.4%	
Cc1cc(=O)[nH]c(=O)[nH]1	-1.82%	
CCOC(=O)C1=C(C)NC(C)=C(C(=O)OCC)C1c1ccccc1/C=C/C(=O)OC(C)(C)C	-1.42% [at 42.5 µM]	
C=C(C)CCCC	-2.31%	
COc1cccc(O)c1	1.06%	
CC(C)=CC1CC(C)CCO1 (stereo not given)	-3.3%	
CCc1cccc(CC)c1NC(=O)C(=O)O	-0.164%	
CCCCCCCCCCCCCOP(=O)(O)O	-1.24%	
CCc1c(C(=O)O)c(=O)cnn1-c1ccc(Cl)cc1	-1.49%	
CC(C)=CCCC(C)O (stereo not given)	-1.44%	
CCOC(OCC)C(=O)c1ccccc1	0.509%	
CCOCOCC	-0.736%	
